M1 antag – human M1 muscarinic receptor antagonists, primary screen, CHO-K1 cells, Fluo-8 calcium fluorescence, 1536-well | Muscarinic acetylcholine receptor M1 (Homo sapiens), P11229 | CHO-K1 hM1, ACh EC80 antagonist | inhibition, % at 3 µM | 1.3% of 360,000 active;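 active means percent inhibition above its own plate's cutoff, namely the mean of that plate's compound wells plus 3 SD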;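 further: peak over basal fluorescence ratio during 140 s after agonist addition; 0% = ACh EC80 plus DMSO and 100% = DMSO alone without agonist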
Target sequence (P11229 whole entry, looked up): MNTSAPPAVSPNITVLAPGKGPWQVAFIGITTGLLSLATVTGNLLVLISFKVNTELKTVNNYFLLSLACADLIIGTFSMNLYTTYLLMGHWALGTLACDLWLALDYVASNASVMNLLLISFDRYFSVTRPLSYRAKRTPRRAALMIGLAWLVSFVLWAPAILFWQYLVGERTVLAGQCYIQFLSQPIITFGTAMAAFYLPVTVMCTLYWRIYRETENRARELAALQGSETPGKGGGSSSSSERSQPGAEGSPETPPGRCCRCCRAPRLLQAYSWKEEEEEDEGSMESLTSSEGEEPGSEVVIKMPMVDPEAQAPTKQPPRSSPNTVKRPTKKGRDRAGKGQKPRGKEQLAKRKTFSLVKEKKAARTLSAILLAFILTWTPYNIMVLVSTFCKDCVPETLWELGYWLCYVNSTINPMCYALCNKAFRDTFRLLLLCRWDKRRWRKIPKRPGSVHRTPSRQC
CHO-K1 Ca ag – counter-screen for M1 agonists: effect in parental CHO-K1 cells. Fluo-8 calcium fluorescence; scaled to maximal ATP response, vehicle zero. activation, % at 3 µM. 0.48% of 360,000 active. AID 602248, 2012; in the data active means activation above about 15%;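 further: untransfected CHO-K1 host cells lacking M1 receptor as counterscreen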
CHRM1 PAM – human M1 muscarinic receptor positive allosteric modulators, primary screen, CHO-K1 cells, Fluo-8 calcium fluorescence, 1536-well | activation, % at 3 µM | 0.088% of 360,000 active | Muscarinic acetylcholine receptor M1 (Homo sapiens), P11229 | CHO-K1 hM1, ACh EC20; 0% = ACh EC20, 100% = maximal ACh; in the data active means activation above about 19%, passing the limit was not always enough
CHRM1 agonist – human M1 muscarinic receptor agonists, primary screen, Fluo-8 calcium fluorescence, CHO-K1 cells, HTS | AID 588814, 2011 | 0.33% of 360,000 active | activation, % at 3 µM | CHO-K1 hM1, agonist mode; 0% DMSO, 100% acetylcholine EC100 | Muscarinic acetylcholine receptor M1 (Homo sapiens), P11229;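 active means activation above the run's mean compound activation plus 3 SD, cut at about 16% in these data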;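 further: peak over basal fluorescence ratio within a 140 s kinetic read after compound addition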
CHO-K1 Ca antag – counter-screen for M1 antagonists: effect in parental CHO-K1 cells; ATP-induced calcium, Fluo-8 fluorescence; inhibition, % at 3 µM; 0.6% of 360,000 active; AID 602250;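 active means inhibition above a per-plate cutoff, the plate's mean sample inhibition plus 3 SD, cut at about 24% in these data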;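 further: 0% = DMSO plus EC80 ATP and 100% = DMSO alone without ATP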
M1 PAM parental – nonselective calcium activators in parental CHO-K1 cells, primary screen, counter-screen for M1 PAM project, cell-based, Fluo-8 calcium fluorescence, full deck, 1536-well; ATP EC20; 0% at ATP EC20, 100% at ATP max; activation, % at 3 µM; 0.02% of 360,000 active; AID 602247, 2012;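 active means activation above the run cutoff, the mean activation of all test compounds plus 3 SD, cut at about 40% in these data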;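 further: peak over basal fluorescence ratio in a 140 s read after ATP addition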
Numbers without * were called inactive; . = no result shown. The list is not random: actives were taken first. Their share in the collection is about 2.3%.

SMILES | M1 antag | CHO-K1 Ca ag | CHRM1 PAM | CHRM1 agonist | CHO-K1 Ca antag | M1 PAM parental
Cc1ccccc1-n1nnnc1SCC(N)=O | -16 | 1 | 4 | -2 | -13 | 24
Cc1ccccc1-n1c(SCC(=O)N2CCCC2)nnc1-c1ccccn1 | -37 | 0 | 22* | 1 | -12 | 18
CCc1ccc(OC)c(S(=O)(=O)Nc2ccc(Cc3ccncc3)cc2)c1 | 36* | 15* | -18 | -6 | 12 | 18
COc1cccc(-c2nn(C)c3sc(C(=O)N4CCOCC4)cc23)c1 | 3 | 1 | 1 | -1 | 10 | -7
Cc1ccc(S(=O)(=O)N2CCN(C(=O)N(c3ccccc3)c3ccccc3)CC2)cc1 | 5 | 0 | -2 | -4 | -6 | 0
CCOC(=O)N(C)[C@H]1C[C@H]2c3[nH]c4ccccc4c3CCN2C[C@H]1[C@H](C)O | -4 | 2 | 7 | -9 | 5 | 18
CCN(C(=O)c1ccc(NC(=O)Cc2ccccc2)cc1)c1ccccc1 | 2 | 16* | 0 | 2 | 10 | -21
CC1(C(=O)NS(=O)(=O)C2CC2)CCCN(C(=O)c2cccs2)C1 (stereo unspecified) | -8 | 0 | 8 | -1 | -2 | 7
c1ccc(Sc2ccccc2CN2CCCC2)cc1 | 79* | 1 | -24 | -9 | 2 | 4
O=C(c1cc(COc2ccc3ncccc3c2)on1)N1CCCCCC1 | 29 | 13 | -7 | 5 | 16 | 2
O/N=C/c1cccc[n+]1CCCCCC[n+]1ccccc1/C=N/O | 45* | 1 | -22 | -9 | 3 | 4
Cc1ccc(CNC(=O)Nc2ccccc2)n1C | -2 | 1 | 3 | -3 | -11 | 8
Cc1ccc2c(c1)C(=O)N1[C@H]3c4cc(C)ccc4OC[C@@H]3[C@H](c3ccccc3)[C@]1(C)C(=O)N2 | 48* | 0 | -25 | -5 | 14 | -14
CCC(C)NC(=O)CSc1ccc(NC(C)=O)cc1 (stereo unspecified) | 6 | 0 | 4 | -4 | 6 | 5
O=C(Nc1ccc(S(=O)(=O)N2CCOCC2)cc1)c1ccccc1Br | -7 | 2 | 5 | -4 | -2 | 10
Fc1ccc(-c2[nH]ncc2CN2CCN(c3ccc(F)cc3)CC2)cc1 | -8 | 3 | 10 | 17* | -6 | 12
CCN(CC)C1CCN(C(=O)c2cc(COc3ccc(F)cc3Cl)on2)C1 (stereo unspecified) | 70* | 1 | -19 | 2 | 14 | -21
Nc1cc(C(F)(F)F)ccc1Nc1ccccc1 | 4 | 0 | 5 | -10 | -2 | 11
O=C1O[C@@H](c2ccccc2)C[C@@H](O)[C@H](O)CCCc2ccccc21 | . | 1 | . | . | -6 | 25
S=C(Nc1ccc(Oc2ccccc2)cc1)NC1CCCCCC1 | 29* | 6 | -24 | -5 | 6 | 6
CC(C)NC(=O)c1ccc(CN2CCc3ccccc3C2)cc1 | 45* | 0 | -27 | -9 | 5 | 4
COc1ccc2c(n1)Sc1nc3ccccc3nc1N2 | 33 | 25* | -12 | 48* | 28* | 8
CCCC1C2CN(C(C)C)CC=C2C(C#N)=C(N)C1(C#N)C#N (stereo unspecified) | 38* | 4 | -20 | -1 | 5 | 6
Cc1cc(C(=O)CSc2nc3ccccc3[nH]2)c(C)n1CC1CCCO1 (stereo unspecified) | 76* | 20* | -34 | 1 | 58* | -18
Cc1cc(C)c(NC(=O)c2ccc3c(c2)C(=O)N(Cc2cccnc2)C3=O)c(C)c1 | -5 | 2 | 5 | -2 | -8 | 12
SMILES | M1 antag | CHO-K1 Ca ag | CHRM1 PAM | CHRM1 agonist | CHO-K1 Ca antag | M1 PAM parental
Cc1ccc(S(=O)(=O)N2C[C@H]3C(=O)C[C@@H](c4ccccc4)N(S(C)(=O)=O)[C@H]3C[C@H]2c2ccccc2)cc1 | 4 | 1 | 1 | -5 | 8 | 7
CCOc1ccc(-c2c(C(=O)N/N=C/c3c[nH]c4ccccc34)nnn2-c2nonc2N)cc1 | 1 | 1 | 9 | 2 | 25* | -23
CCN(CC)c1ccc(C=C(c2nnnn2-c2ccc(C)cc2)c2nnnn2-c2ccc(C)cc2)cc1 | 5 | 1 | -1 | -3 | 1 | 3
O=C(CN1CCN(Cc2ccccc2)CC1)Nc1cccc(C(F)(F)F)c1 | -10 | 0 | 11 | -4 | 26* | -8
O=C(c1cccc(C(F)(F)F)c1)C1CCCN(Cc2cccn2-c2ncccn2)C1 (stereo unspecified) | 13 | 3 | -28 | -11 | -9 | 34
CC(C(=O)Nc1ccc2c(c1)OCCO2)c1ccc([N+](=O)[O-])cc1 (stereo unspecified) | 6 | 17* | -2 | 42* | -1 | 12
CC(CNc1ccc(Cl)cc1)(CNc1ccc(Cl)cc1)[N+](=O)[O-] | -7 | 0 | 2 | 0 | -10 | 15
CCCCNc1c2c3c(cccc3n(C)c1=O)C(=O)c1ccccc1-2 | 75* | 123* | -23 | 141* | 69* | -4
CN1CCn2cnc(C(=O)NCc3ccccc3)c2C1=O | 24 | 5 | -21 | -1 | 11 | -9
Fc1ccc(-n2c(=S)[nH]c3cccnc32)cc1 | -8 | 0 | 1 | -5 | -9 | 12
CC(C)(C)OC(=O)N[C@@H](Cc1ccccc1)C(=O)NCC1CCC(C(=O)O)CC1 (stereo partly specified) | -14 | 1 | 6 | -3 | -10 | 25
Cc1nc2ccccc2c(=O)n1/N=C/c1cn[nH]c1-c1ccccc1 | 8 | 1 | -9 | -3 | -1 | 8
Cc1cccc(OCCCCCn2ccnc2)c1 | 11 | 1 | -3 | 17* | 0 | 8
CCN1CCN(CC(=O)N2c3ccccc3Sc3ccccc32)CC1 | 76* | 1 | -27 | -9 | -9 | 3
O=C1NC[C@@H](CCCCN2C[C@H](Cc3ccccc3)N(CC3CCCCC3)C(=O)C2=O)N(Cc2ccccc2)C1=O | . | 17* | . | . | -5 | -10
COc1cc(/C=N/NC(=O)CCN2CCN(C(c3ccccc3)c3ccccc3)CC2)ccc1O | 28* | 1 | -28 | -11 | 0 | 11
COCc1ccc(CN2CCCC(CCC(=O)NCc3ccc(C)o3)C2)o1 (stereo unspecified) | 7 | 1 | 1 | -4 | -14 | 17

From PubChem
